Assay [1] in a line: CCTE_Harrill_HTTr_Viability_MCF7: CCTE's 6-hour Cell Viability Assessment for the High-Throughput Transcriptomics (HTTr) Platform, in MCF-7 cells cultured in DMEM + 10% fetal bovine serum, Harrill Lab (AID 2284010). The gist of the method: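 Viability measured through PI dye exclusion by high-content imaging at 6 h post-dosing.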
Assay [2] can be described thus: CCTE_Harrill_HTTr_Apoptosis_MCF7: CCTE's 6-hour Apoptosis Assessment for the High-Throughput Transcriptomics (HTTr) Platform, in MCF-7 cells cultured in DMEM + 10% fetal bovine serum, Harrill Lab (AID 2284011). The gist of the method:
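Read-out: CellEvent Caspase 3/7 Green signal by high content imaging, gain-of-signal indicating apoptosis. MCF-7 cells, DMEM + 10% FBS, eight-point dilution series, 6 h exposure. Curves fitted bidirectionally relative to DMSO negative control.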

Assay [3] in a line: CCTE_Shafer_MEA_acute_spike_number: CCTE's Neural Acute Assay for Total Number of Spikes, Shafer Lab (AID 2284008). The gist of the method:
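Rat cortical cultures, DIV 13/15, 37 C. 40 min baseline rec, cpd 0.03-40 uM, 40 min post-dose rec. Band-pass 300-5000 Hz, spike threshold 8x rms; % change in spike count per well, DMSO neg ctrl, loss-of-signal fit.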

Assay [4] is described as follows: CCTE_Shafer_MEA_acute_firing_rate_mean: CCTE's Neural Acute Assay for Mean Firing Rate, Shafer Lab (AID 2284009).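 Further: analyzed for loss of signal so actives lower firing rate relative to DMSO.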 Summed up:
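Rat primary cortical neurons on 48-well MEA plates, dosed at 0.03-40 uM on DIV 13 or 15; 40 min spontaneous activity recorded at 37 C before and after compound. Spike rate per electrode averaged per well, expressed as percent change from baseline.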

The nature of assay [5]: CCTE_Shafer_MEA_acute_burst_duration_mean: CCTE's Neural Acute Assay for Mean Burst Duration, Shafer Lab (AID 2284014).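 Further: hits are decreases in mean burst duration relative to DMSO controls.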 Summed up: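 Rat primary cortical neurons on 48-well MEA, treated at DIV 13 or 15 with 0.03-40 uM in at least 3 wells. Value is percent change in mean burst duration, comparing 40 min recordings at 37 C before and during exposure.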
Assay [6] in a line: CCTE_Shafer_MEA_acute_per_burst_spike_number_mean: CCTE's Neural Acute Assay for Average Number of Spikes Per Burst, Shafer Lab (AID 2284015).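 Further: hits are decreases in mean spikes per burst versus baseline.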 Summed up:
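Primary rat cortical neurons on 48-well MEA plates, treated on DIV 13 or 15 at 0.03-40 uM. Spontaneous activity recorded 40 min before and 40 min after compound at 37 C; percent change in mean spikes per single-electrode burst per well, fitted in the loss direction versus DMSO.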

Assay [7] in a line: CCTE_Shafer_MEA_acute_interburst_interval_mean: CCTE's Neural Acute Assay for Mean Interburst Interval, Shafer Lab (AID 2284016).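 Further: percent change of mean interburst interval versus each well's own pre-dose baseline; curves fitted for decrease in interburst interval relative to DMSO.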 The gist of the method: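 Primary rat cortical neurons on 16-electrode MEA wells were recorded 40 min at baseline on DIV 13 or 15, then 40 min after compound (0.03-40 uM), at 37 C. Value is percent change in mean interburst interval per well, DMSO as negative control.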

The nature of assay [8]: CCTE_Shafer_MEA_acute_burst_percentage_mean: CCTE's Neural Acute Assay for Percentage of Spikes in a Burst, Shafer Lab (AID 2284017). The gist of the method: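 Primary rat cortical neurons on 16-electrode MEA wells; 40 min baseline recorded at DIV 13 or 15, then 40 min after compound (0.03-40 uM) at 37 C. Well-mean fraction of spikes in single-electrode bursts; percent change from baseline, DMSO as negative control.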

Active and inactive are the calls of the source. How the source made its calls: active means hit-call score of the fitted dose curve at least 0.9, where 1 is the maximum; inactive means score below 0.9.

Consider 19 molecules from PubChem BioAssay (EPA / NIEHS).

Turning to `COCc1cnc(C2=NC(C)(C(C)C)C(=O)N2)c(C(=O)O)c1` (centres undefined), the result in assay [1] and in assay [2] was inactive.
For the molecule `COC(=O)c1c(C(F)F)nc(C(F)(F)F)c(C2=NCCS2)c1CC(C)C`, the result in assay [1] and in assay [2] was inactive.
On to `C=CCOC(=O)C(C)(C)OC(=O)c1cc(-n2c(=O)cc(C(F)(F)F)n(C)c2=O)ccc1Cl`, for which the outcome in assay [1] and in assay [2] was inactive.
For the molecule `O=c1n(Cl)c(=O)n(Cl)c(=O)n1Cl`, the result in assay [1] and in assay [2] was inactive.
Consider `CCCCC(C#N)(Cn1cncn1)c1ccc(Cl)cc1` (centres undefined), for which the outcome in assay [1] and in assay [2] was inactive.
Regarding `O=C(O)c1c(Cl)ccc2cc(Cl)cnc12`, the result in assay [1] and in assay [2] was inactive.
As for `COP(=O)(OC)O/C(C)=C/C(=O)N(C)C`, the outcome in assay [1] and in assay [2] was inactive.
Take `COC(=O)NC(=S)Nc1ccccc1NC(=S)NC(=O)OC`: the result in assay [1] and in assay [2] was inactive.
As to `CCOc1nc(C(Cl)(Cl)Cl)ns1`, the result in assay [1] and in assay [2] was inactive.
Take `CCC(C)n1c(=O)[nH]c(C)c(Br)c1=O` (centres undefined): the outcome in assay [1] and in assay [2] was inactive.
Consider `Cc1cc(C)nc(Nc2ccccc2)n1`, for which the result in assay [1] and in assay [2] was inactive.
In the case of `CC(C)Oc1cccc(NC(=O)c2ccccc2C(F)(F)F)c1`, the outcome in assay [1] and in assay [2] was inactive.
In the case of `CNC(=O)Oc1cccc2ccccc12`, the molecule was classed as inactive in assay [3], in assay [4], in assay [1], in assay [2], in assay [5] and in assay [6]. In addition, the call in assay [7] and in assay [8] was inactive.
As for `CN=C=S`, the outcome in assay [1] and in assay [2] was inactive.
On to `CC(C)NC(=O)N1CC(=O)N(c2cc(Cl)cc(Cl)c2)C1=O`, for which the outcome in assay [1] and in assay [2] was inactive.
`CC1(C)CON(Cc2ccccc2Cl)C1=O`: the result in assay [1] and in assay [2] was inactive.
With `N#Cc1c(Cl)cccc1Cl`, the outcome in assay [1] and in assay [2] was inactive.
`COc1cc(Cl)c(OC)cc1Cl`: the result in assay [1] and in assay [2] was inactive.
In the case of `CS(=O)(=O)c1ccc(C(=O)C2C(=O)CCCC2=O)c([N+](=O)[O-])c1`, the outcome in assay [1] and in assay [2] was inactive.
